# Measurements reported in the supplement of paper PMC4022240.
# ± gives the standard deviation.
# T1: HaloTag-ATRX ADD domain (163-292)
# T1 chain: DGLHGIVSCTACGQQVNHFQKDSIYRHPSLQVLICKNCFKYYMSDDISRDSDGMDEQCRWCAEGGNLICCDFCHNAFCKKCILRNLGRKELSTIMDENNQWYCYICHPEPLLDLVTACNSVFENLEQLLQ
# What was measured:
# Test in all cases: peptide microarray binding signal (635 nm), min-max normalized on array (fraction of array maximum); higher = stronger binding
# [1] = molecular target: T1, HaloTag-ATRX ADD domain (163-292)
# Outline: (§1)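 For each library, binding signal was taken as the triplicate-spot mean intensity and then min-max scaled. Spots of histone 13-mer peptide–cellulose conjugates on nitrocellulose, printed in triplicate with a Cy3 tracer, were probed for 1 h at 4°C with either biotin-labelled HaloTag reader fusions (10 nM to 1 μM) and streptavidin-Alexa Fluor 647 or rabbit histone antibodies (1:10,000 to 1:2,000) and anti-rabbit Alexa 647. Readout at 635 nm came from an Axon GenePix 4000B.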
# [2] = molecular target: HaloTag-ING2 PHD (mouse Ing2 200-280)
# Outline: as §1
# [3] = molecular target: anti-H3K4me3 antibody ab8580
# Outline: as §1
# [4] = molecular target: anti-H3K9me3 antibody ab8898
# Outline: as §1
# [5] = peptide region: H3 20-32, peptide modifications: H3R26me2s H3K27me1, binder concentration: 1:2,000 dilution
# [6] = peptide region: H3 20-32, peptide modifications: H3R26me2s H3K27me1, binder concentration: 1:10,000 dilution
# [7] = peptide region: H3 20-32, peptide modifications: H3T22ph H3K23ac, binder concentration: 1:2,000 dilution
# [8] = peptide region: H3 20-32, peptide modifications: H3T22ph H3K23ac, binder concentration: 1:10,000 dilution
# [9] = peptide region: H3 20-32, peptide modifications: H3R26me2s H3K27me2, binder concentration: 1:2,000 dilution
# [10] = peptide region: H3 20-32, peptide modifications: H3R26me2s H3K27me2, binder concentration: 1:10,000 dilution
# [11] = peptide region: H3 20-32, peptide modifications: H3R26me2s H3K27ac, binder concentration: 1:2,000 dilution
# [12] = peptide region: H3 20-32, peptide modifications: H3R26me2s H3K27ac, binder concentration: 1:10,000 dilution
# [13] = peptide region: H3 30-42, peptide modifications: H3K36ac, binder concentration: 1:2,000 dilution
# [14] = peptide region: H3 30-42, peptide modifications: H3K36ac, binder concentration: 1:10,000 dilution
binder,measurement,setting,value
LATKAARKSAPAT [H3 20-32 L A T K A A Rme2s Kme S A P A T],peptide microarray binding signal,"[1]; peptide region: H3 20-32, peptide modifications: H3R26me2s H3K27me1, binder concentration: 50 nM",0.00511 ± 6.7e-05
same,peptide microarray binding signal,"[1]; peptide region: H3 20-32, peptide modifications: H3R26me2s H3K27me1, binder concentration: 500 nM",0.00771 ± 0.00038
same,peptide microarray binding signal,"[2]; peptide region: H3 20-32, peptide modifications: H3R26me2s H3K27me1, binder concentration: 10 nM",0.0191 ± 0.00015
same,peptide microarray binding signal,"[2]; peptide region: H3 20-32, peptide modifications: H3R26me2s H3K27me1, binder concentration: 100 nM",0.02409 ± 0.00015
same,peptide microarray binding signal,[3]; [5],0.00608 ± 0.0005
same,peptide microarray binding signal,[3]; [6],0.00845 ± 0.00053
same,peptide microarray binding signal,[4]; [5],0.00384 ± 0.00014
same,peptide microarray binding signal,[4]; [6],0.00283 ± 4.9e-05
LATKAARKSAPAT [H3 20-32 L A Tph Kac A A R K S A P A T],peptide microarray binding signal,"[1]; peptide region: H3 20-32, peptide modifications: H3T22ph H3K23ac, binder concentration: 50 nM",0.00602 ± 0.00043
same,peptide microarray binding signal,"[1]; peptide region: H3 20-32, peptide modifications: H3T22ph H3K23ac, binder concentration: 500 nM",0.0111 ± 0.0014
same,peptide microarray binding signal,"[2]; peptide region: H3 20-32, peptide modifications: H3T22ph H3K23ac, binder concentration: 10 nM",0.0199 ± 0.0011
same,peptide microarray binding signal,"[2]; peptide region: H3 20-32, peptide modifications: H3T22ph H3K23ac, binder concentration: 100 nM",0.0259 ± 0.00072
same,peptide microarray binding signal,[3]; [7],0.00476 ± 0.00081
same,peptide microarray binding signal,[3]; [8],0.00616 ± 0.00082
same,peptide microarray binding signal,[4]; [7],0.00257 ± 0.00028
same,peptide microarray binding signal,[4]; [8],0.00202
LATKAARKSAPAT [H3 20-32 L A T K A A Rme2s Kme2 S A P A T],peptide microarray binding signal,"[1]; peptide region: H3 20-32, peptide modifications: H3R26me2s H3K27me2, binder concentration: 50 nM",0.00351 ± 3.8e-05
same,peptide microarray binding signal,"[1]; peptide region: H3 20-32, peptide modifications: H3R26me2s H3K27me2, binder concentration: 500 nM",0.00129 ± 2.1e-05
same,peptide microarray binding signal,"[2]; peptide region: H3 20-32, peptide modifications: H3R26me2s H3K27me2, binder concentration: 10 nM",0.003342 ± 1.8e-05
same,peptide microarray binding signal,"[2]; peptide region: H3 20-32, peptide modifications: H3R26me2s H3K27me2, binder concentration: 100 nM",0.00312 ± 7.5e-05
same,peptide microarray binding signal,[3]; [9],0.00128 ± 2e-05
same,peptide microarray binding signal,[3]; [10],0.00114 ± 2.3e-05
same,peptide microarray binding signal,[4]; [9],0.000725 ± 1.1e-05
same,peptide microarray binding signal,[4]; [10],0.000865 ± 9e-06
LATKAARKSAPAT [H3 20-32 L A T K A A Rme2s Kac S A P A T],peptide microarray binding signal,"[1]; peptide region: H3 20-32, peptide modifications: H3R26me2s H3K27ac, binder concentration: 50 nM",0.00495 ± 0.00035
same,peptide microarray binding signal,"[1]; peptide region: H3 20-32, peptide modifications: H3R26me2s H3K27ac, binder concentration: 500 nM",0.00714 ± 0.00025
same,peptide microarray binding signal,"[2]; peptide region: H3 20-32, peptide modifications: H3R26me2s H3K27ac, binder concentration: 10 nM",0.0155 ± 0.00088
same,peptide microarray binding signal,"[2]; peptide region: H3 20-32, peptide modifications: H3R26me2s H3K27ac, binder concentration: 100 nM",0.0127 ± 0.00058
same,peptide microarray binding signal,[3]; [11],0.00574 ± 0.0007
same,peptide microarray binding signal,[3]; [12],0.00491 ± 7.1e-05
same,peptide microarray binding signal,[4]; [11],0.0064 ± 0.0001
same,peptide microarray binding signal,[4]; [12],0.00715 ± 0.0006
PATGGVKKPHRYR [H3 30-42 P A T G G V Kac K P H R Y R],peptide microarray binding signal,"[1]; peptide region: H3 30-42, peptide modifications: H3K36ac, binder concentration: 50 nM",0.0068 ± 0.00033
same,peptide microarray binding signal,"[1]; peptide region: H3 30-42, peptide modifications: H3K36ac, binder concentration: 500 nM",0.0116 ± 0.0019
same,peptide microarray binding signal,"[2]; peptide region: H3 30-42, peptide modifications: H3K36ac, binder concentration: 10 nM",0.0378 ± 0.0029
same,peptide microarray binding signal,"[2]; peptide region: H3 30-42, peptide modifications: H3K36ac, binder concentration: 100 nM",0.0552 ± 0.0035
same,peptide microarray binding signal,[3]; [13],0.0364 ± 0.0021
same,peptide microarray binding signal,[3]; [14],0.0246 ± 0.0028
same,peptide microarray binding signal,[4]; [13],0.025 ± 0.0016
same,peptide microarray binding signal,[4]; [14],0.00963 ± 0.00018
